Many of the other results were omitted from the sample, so hits are more common in it than they were.
PKM2 inhibitor: inhibitors of human pyruvate kinase M2; P14618; purified PKM2, ATP generation, Kinase-Glo luminescence; Potency, µM (series often up to 57.5 µM), hits mostly inhibitors; 260,000 tested, 0.058% active; active means well fitted inhibition curve with a large enough effect; further: nearly all actives have a fitted effect of over 60% in size
Target sequence (P14618 whole entry, looked up): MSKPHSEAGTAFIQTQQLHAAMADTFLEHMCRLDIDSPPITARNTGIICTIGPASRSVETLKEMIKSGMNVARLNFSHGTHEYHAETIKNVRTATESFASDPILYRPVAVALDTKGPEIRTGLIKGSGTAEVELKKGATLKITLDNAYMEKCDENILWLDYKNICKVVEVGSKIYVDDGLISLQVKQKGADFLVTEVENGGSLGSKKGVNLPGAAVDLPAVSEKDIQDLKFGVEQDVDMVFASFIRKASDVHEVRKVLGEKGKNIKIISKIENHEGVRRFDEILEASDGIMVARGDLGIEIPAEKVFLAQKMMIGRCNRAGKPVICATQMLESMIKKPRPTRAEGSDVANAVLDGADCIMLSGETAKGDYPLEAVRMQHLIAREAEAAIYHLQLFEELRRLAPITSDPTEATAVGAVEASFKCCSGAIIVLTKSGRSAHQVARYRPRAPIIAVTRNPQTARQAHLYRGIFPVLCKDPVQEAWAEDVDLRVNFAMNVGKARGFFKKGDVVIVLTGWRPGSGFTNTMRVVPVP
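Coupled luciferase luminescence (Kinase-Glo) detects ATP generated from 0.1 mM ADP and 0.5 mM PEP in imidazole buffer pH 7.2 with KCl, MgCl2; 1 h at room temperature. Enzyme at intermediate activity; normalized to uninhibited and no-enzyme controls.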
Hits are given with their value; - = inactive.

SMILES	PKM2 inhibitor
CCn1c(C)nc2cc(-c3nc4n(n3)Cc3ccccc3-4)ccc21	15.8µM
CC(=O)c1ccccc1OC(=O)CCN1C(=O)c2ccccc2C1=O	-
O=C(O)c1ncn(Cc2ccc(Br)cc2)c1C(=O)O	-
CC(=O)N1[C@H](C)C=C[C@]1(Cc1ccccc1)C(=O)NCc1ccc(C)o1	-
COc1ccccc1NS(=O)(=O)c1cc(NC(=O)c2[nH]c(C)c(C(C)=O)c2C)ccc1N1CCOCC1	-
COc1cc(/C=N/NC(=O)C2c3ccccc3Oc3ccccc32)ccc1O	-
O=S(=O)(Nc1ccc(-n2cnnn2)cc1)c1ccc(F)c(F)c1F	-
CCNc1sc(C(=O)c2cccs2)c(N)c1-c1nc2ccccc2s1	-
Cc1n[nH]c(=O)c2c(NC(=O)CSc3nc4ccccc4c(=O)n3CCCO)oc(C)c12	-
Fc1ccccc1-c1nc2ccccc2[nH]1	31.6µM
O=C(c1ccc2c3n(nc2c1)-c1ccccc1CO3)N1CCOCC1	14µM
Cc1cc2c(cc1S(=O)(=O)Nc1cccc(C)c1C)n(C)c(=O)c(=O)n2C	-
CCN=C1S/C(=C\c2cc(Br)c(O)c(OC)c2)C(=O)N1CC	-
COc1ccc(CC(=O)N/N=C/c2ccc(-c3cccc(C(=O)O)c3)o2)cc1OC	-
COc1cc(/C=C(\C#N)C(=O)Nc2ccc3c(c2)OCCO3)ccc1O	-
C=CCn1c(SCc2nc3ccccc3c(=O)[nH]2)nc2scc(C3CC3)c2c1=O	-
O=S(=O)(/N=C(/Nc1ccc(Cl)cc1Cl)c1ccccc1)c1cccs1	-
O=[N+]([O-])c1cccc(COc2ncnc3cc([N+](=O)[O-])ccc23)c1	-
CC(NC(=O)COC(=O)c1ccc(N(C)C)cc1)c1ccccc1 (stereo unspecified)	-
COc1cc2c(cc1OC)CN(C(=O)c1ccc3[nH]c(C)c(C)c3c1)CC2	-
CCOc1ccc(-c2nnc(SCC(=O)Nc3cc(C)on3)o2)cc1	-
CSCCC(NC(=O)c1ccccc1Br)C(=O)Nc1ccc(C)cc1 (stereo unspecified)	-
Cc1ccc(-c2nc3cnccn3c2Nc2ccc3c(c2)OCCO3)o1	-
Cc1cc(C)c2c(N)c(-c3nc4ccccc4[nH]3)sc2n1	-
COc1ccc(NC(=O)/C(Cl)=C(/Cl)S(=O)Cc2ccccc2Cl)cn1 (stereo unspecified)	-
SMILES	PKM2 inhibitor
CCN(CC)c1ccc(/C=N/NC(=O)c2ccoc2C)cc1	28.2µM
COc1cccc(CNc2nc3ccccc3n2C(C)C)c1O	-
O=[N+]([O-])c1ccc(-n2nnnc2-c2ccccc2)cc1	-
CCNc1nc(SCC(=O)Nc2ccc(Cl)c(Cl)c2)nc(N2CCOCC2)n1	-
CCOC(=O)C1=C(C)N(C)C(=O)NC1c1cccc2ccccc12 (stereo unspecified)	-
Cc1ccc(S(=O)(=O)N2CCN(C(=O)Cc3ccc4c(c3)OCCO4)CC2)cc1C	-
COc1ccccc1C(=O)Nc1nc2ccccc2[nH]1	15.8µM
CC1(C)SC(=S)N(c2ccccc2)C1/[N+]([O-])=C/c1cccc([N+](=O)[O-])c1 (stereo unspecified)	-
CC(=O)C1=C(C)NC(SCc2cccc([N+](=O)[O-])c2)=C(C#N)C1c1ccco1 (stereo unspecified)	-
C#CCOC(=O)Nc1ccc(=O)n(Cc2c(Cl)cccc2Cl)c1	-
Cc1ccc(-c2csc(Nc3ccc(S(N)(=O)=O)cc3)n2)o1	-
N#Cc1ccccc1Cn1cc(/C=C/[N+](=O)[O-])c2ccccc21	-
Cc1cccc(/C(N)=N/OC(=O)c2ccc3c(c2)OCO3)c1	11µM
COc1ccc(-c2nn(-c3ccccc3)cc2/C=N/NS(=O)(=O)c2ccccc2)cc1	-
COC(=O)c1ccc(C(NC(=O)OCc2ccccc2)/C(I)=C/[C@@H](C)C(=O)NCc2ccc(C)o2)cc1 (stereo partly specified)	-
O=c1c2ccccc2nc(-c2ccco2)n1/N=C/c1ccccc1O	-
O=C(O)COc1ccc(F)cc1Br	-
COc1c(O)c(O)cc2c1oc1c3cc(C)ccc3oc(=O)c21	-
O=C(c1ccc(Cl)c(S(=O)(=O)N2CCCCCC2)c1)N1CCOCC1	-
Cc1ccc(N2C(=O)c3ccccc3C2O)nc1 (stereo unspecified)	11.2µM
Cn1c(CSc2nnc(SCc3ccccc3)s2)nc2ccccc21	-
CCOc1ccc(CC(=O)NNC(=S)NCCc2ccccc2)cc1	-
O=C(Nc1ccc(N2CCOCC2)c(Cl)c1)c1ccc(-n2cnnc2)cc1Cl	-
Cc1ccc(Cl)cc1NS(=O)(=O)c1ccc2oc(=O)ccc2c1	-
CCOC(=O)c1c(N2C(=O)CC(Sc3ccccc3C(=O)O)C2=O)sc2c1CCCC2 (stereo unspecified)	-
SMILES	PKM2 inhibitor
c1ccc(-c2noc(-c3ccc4c(c3)OCO4)n2)nc1	8.91µM
COc1cccc(CSc2nc3ccncc3[nH]2)c1	14.1µM
CCOc1ccc(CNc2cccc(SC)c2)cc1	-
COc1ccc(S(=O)(=O)N(C)C)cc1NCC(=O)Nc1ccc(Br)c(C)c1	-
c1ccc(-c2noc(-c3ccncc3)n2)nc1	14.1µM
COc1cc2cc(C#N)c(SCC(=O)Nc3cc(C)on3)nc2cc1OC	-
COc1cc(/C=N/Nc2nn3cnnc3c3ccccc23)ccc1O	25.1µM
Cc1cc(C)c(S(=O)(=O)N2CCN(C(=O)CCn3nc(C)c(C)c3C)CC2)c(C)c1	-
COc1cccc(-n2cn[nH]c2=S)c1	14µM
